From PubChem BioAssay (NCATS)
Results filed as inconclusive are left out. Active and inactive are the calls of the source. Unless noted, calls come from the whole dose curve; as a rule, active = well fitted curve in the direction sought with a large enough effect; inconclusive = small, poorly fitted or top-dose-only effect, or another doubt; inactive = no such curve, though single readings can be large; an effect the other way counts as inactive or inconclusive.

Experiments:
[1] = biological target: Cytochrome P450 3A4 (Homo sapiens) (UniProt P08684); assay: qHTS Assay for Activators of Cytochrome P450 3A4 (AID 885); note: nearly all actives have a fitted effect of over 65% in size; note: potency is the fitted concentration of half-maximal effect
Sequence of Cytochrome P450 3A4 (Homo sapiens) (P08684 whole entry, looked up): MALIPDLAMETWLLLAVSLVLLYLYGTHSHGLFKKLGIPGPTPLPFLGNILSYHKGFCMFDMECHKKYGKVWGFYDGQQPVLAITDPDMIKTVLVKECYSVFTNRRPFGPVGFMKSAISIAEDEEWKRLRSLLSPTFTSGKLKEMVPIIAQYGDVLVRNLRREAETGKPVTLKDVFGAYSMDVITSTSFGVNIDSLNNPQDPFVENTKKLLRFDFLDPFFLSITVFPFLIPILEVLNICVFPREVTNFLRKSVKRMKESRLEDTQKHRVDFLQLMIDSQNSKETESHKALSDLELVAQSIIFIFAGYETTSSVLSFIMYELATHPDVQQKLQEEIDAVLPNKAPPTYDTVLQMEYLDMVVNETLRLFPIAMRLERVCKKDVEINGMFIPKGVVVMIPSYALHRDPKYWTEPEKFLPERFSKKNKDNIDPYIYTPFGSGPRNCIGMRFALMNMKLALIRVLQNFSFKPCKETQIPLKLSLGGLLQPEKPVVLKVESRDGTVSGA
Method in brief: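 Human CYP3A4 dealkylates Luciferin-PPXE to luciferin, which luciferase detection converts to light. Substrate was at its KM (25uM), buffer 200mM KPO4, reaction 60 min at RT.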

[2] = qHTS Assay for Lipid Storage Modulators (AID 1519; calls by dose curve; note: potency is the fitted concentration of half-maximal effect; for activity change, negative = inhibition: % is set by controls: 0 for no effect and ±100 for the full control effect); conditions: Drosophila S3 cells, BODIPY lipid droplet/cell ratio, laser cytometry, cells loaded with oleic acid; for activity change, negative = inhibition: at 57.5 µM (top of the series)
Method in brief: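 Cells seeded at 5,000 per well were treated with compounds over a concentration series and loaded with oleic acid (400 uM, as added). Lipid droplet fluorescence (488 nm excitation, 500-530 nm channel) was read by laser-scanning cytometry and normalized to 20 uM Triacsin C.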

[3] = biological target: DNA dC->dU-editing enzyme APOBEC-3G (Homo sapiens) (UniProt Q9HC16); assay: qHTS for inhibitors of Vif-A3G interactions: Validation (AID 588379); note: 0% is about no effect
Sequence of DNA dC->dU-editing enzyme APOBEC-3G (Homo sapiens) (Q9HC16 whole entry, looked up): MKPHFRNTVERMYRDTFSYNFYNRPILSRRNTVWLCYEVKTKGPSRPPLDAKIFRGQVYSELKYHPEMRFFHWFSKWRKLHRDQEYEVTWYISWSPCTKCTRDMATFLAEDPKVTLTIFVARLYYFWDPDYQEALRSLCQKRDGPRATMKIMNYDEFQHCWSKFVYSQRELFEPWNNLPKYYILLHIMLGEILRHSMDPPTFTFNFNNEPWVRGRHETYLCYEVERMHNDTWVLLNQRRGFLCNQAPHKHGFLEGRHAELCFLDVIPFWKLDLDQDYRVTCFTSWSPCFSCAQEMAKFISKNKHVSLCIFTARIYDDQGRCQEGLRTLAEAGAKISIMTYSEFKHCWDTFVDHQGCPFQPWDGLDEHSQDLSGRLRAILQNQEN
Method in brief: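 Yellow fluorescence (Ex 488, Em 500-530) of Vif-coexpressing HeLa A3G-eYFP cells, scanned by Acumen cytometer, reports blocked A3G degradation. Cells plated at 700/well overnight at 37 deg C before compound addition, then a further overnight compound incubation at 37 deg C.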

[4] = biological target: Cytochrome P450 3A4 (Homo sapiens) (UniProt P08684); assay: qHTS Assay for Inhibitors and Substrates of Cytochrome P450 3A4 (AID 884); note: nearly all actives have a fitted effect of over 50% in size; note: potency is the fitted concentration of half-maximal effect; for activity change, negative = inhibition: % is set by controls: 0 for no effect and ±100 for the full control effect
Method in brief: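 Luminescent readout of luciferin produced by CYP3A4 (20 nM) dealkylation of Luciferin-PPXE, 25 uM (its KM). NADPH-driven reaction ran 60 min at RT after 10 min compound preincubation; data scaled to 57 uM ketoconazole as 100% inhibition.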

[5] = Confirmation and Secondary Assay for Modulators of Hemoglobin Beta Chain Splicing at IVS2 654 locus (AID 910);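 note: HeLa cells stably carrying EGFP split by mutant beta-globin IVS2-654 intron; per-well total GFP intensity by laser scanning cytometry after 2-day treatment; % of control where 0% means no effect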
Method in brief: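 Readout: per-well total peak green fluorescence (488 nm ex, 500–520 nm em) from objects 5–250 µm, reflecting correct splicing of an EGFP-654 reporter. Compounds were applied for 2 days at 37 °C to overnight-plated HeLa EGFP-654 cells; controls were DMSO and 500 nM IVS2-654 PNA.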

[6] = Confirmation and Secondary Assay for Modulators of Hemoglobin Beta Chain Splicing at IVS2 705 locus (AID 930);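 note: HeLa cells stably expressing the EGFP-705 splicing reporter; GFP fluorescence per well restored by corrected splicing of the IVS2-705 intron in EGFP; % of control where 0% means no effect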
Method in brief: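 Splice-correction reporter: EGFP cDNA split by beta-globin intron 2 bearing the 705 mutation, stably in HeLa. Compound incubation 2 days, 37C; fluorescent objects 5-250 µm summed per well.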

[7] = biological target: Luciferin 4-monooxygenase (Photinus pyralis) (UniProt P08659); assay: Biochemical firefly luciferase enzyme assay for NPC (AID 624030);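 note: purified P. pyralis luciferase at 10 nM with luciferin and ATP substrate; 0% = DMSO and -100% = full luciferase inhibition by PTC124 control; nearly all actives have a fitted effect of over 70% in size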
Sequence of Luciferin 4-monooxygenase (Photinus pyralis) (P08659 whole entry, looked up): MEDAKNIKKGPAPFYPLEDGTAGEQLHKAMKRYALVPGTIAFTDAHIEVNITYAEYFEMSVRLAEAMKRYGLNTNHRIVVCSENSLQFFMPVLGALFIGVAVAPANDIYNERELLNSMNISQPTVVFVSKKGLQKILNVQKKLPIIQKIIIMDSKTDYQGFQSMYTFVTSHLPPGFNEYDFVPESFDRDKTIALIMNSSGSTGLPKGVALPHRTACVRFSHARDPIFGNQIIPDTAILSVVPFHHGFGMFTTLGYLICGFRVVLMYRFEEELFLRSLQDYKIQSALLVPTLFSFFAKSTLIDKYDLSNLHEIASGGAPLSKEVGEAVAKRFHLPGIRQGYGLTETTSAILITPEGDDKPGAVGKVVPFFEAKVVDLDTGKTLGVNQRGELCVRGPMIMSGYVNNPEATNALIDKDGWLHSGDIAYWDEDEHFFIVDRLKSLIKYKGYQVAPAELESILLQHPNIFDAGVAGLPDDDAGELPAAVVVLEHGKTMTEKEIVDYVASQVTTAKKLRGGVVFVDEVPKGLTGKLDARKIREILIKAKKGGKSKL
Method in brief: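 Direct inhibition of firefly luciferase enzyme (10 nM final, 50 mM Tris Acetate) assessed by luminescence within 5 minutes. Percent activity scaled between DMSO and PTC124 positive control, with concentration-effect curves classified by fit quality and response.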

[8] = measured here: cell count channel max response
[9] = measured here: lipid channel max response

Structure (SMILES)	Potency [1]	activity change, negative = inhibition [2]	max response [2, 8]	max response [2, 9]	outcome [3]	Potency [4]	Potency [5]	Potency [6]	Potency [2]	Potency [7]
CC1(C)CCC[C@]2(C)C3CC(=O)O[C@@]3(C)CC[C@H]12 (stereo not given in full)	inactive	5.49% (inactive)	5.53%	11.1%	inactive	–	–	–	–	–
N=c1ccn2c(n1)O[C@@H]1[C@H](O)[C@H](CO)O[C@@H]12	–	-7.95% (inactive)	4.02%	-4.27%	inactive	inactive	–	–	–	–
CC1=CC(=O)C2C(C)(C)CCC[C@@]2(C)[C@@]1(O)CCc1ccoc1 (stereo not given in full)	inactive	-1.73% (inactive)	10.7%	10.8%	–	15.8 µM (active)	inactive	inactive	–	–
COC(=O)CC1C2(C)CC34OC5(C)O[C@@]6(C7/C(=C(/O)C(C)C)C(=O)OC(c8ccoc8)[C@]7(C)C(OC(C)=O)C(OC(C)=O)[C@]6(O5)[C@@]13C)C(OC(C)=O)[C@]4(O)C2OC(=O)C(C)C (stereo not given in full)	inactive	8.78% (inactive)	16.6%	29.3%	–	12.6 µM (active)	inactive	inactive	–	–
COc1ccc(C(C)C(=O)c2ccc(O)cc2O)cc1 (stereo not given)	inactive	0.578% (inactive)	-18.6%	-16.9%	–	3.98 µM (active)	inactive	inactive	–	–
COc1c(-c2coc3cc4c(cc3c2=O)CC(O)C(C)(C)O4)ccc2c1C=CC(C)(C)O2 (stereo not given)	2.51 µM (active)	–	-20.3%	-70.3%	–	inactive	inactive	inactive	0.0708 µM (active)	–
O=C(/C=C/c1ccc(O)c(O)c1)O[C@@H]1C[C@@](O)(C(=O)O)C[C@H](O)[C@@H]1O	–	-7.73% (inactive)	3.01%	-5.95%	inactive	inactive	–	–	–	–
COc1ccc2c(c1)OCC(Cc1ccc(O)c(OC)c1)C2=O (stereo not given)	inactive	13.3% (inactive)	8.4%	29.2%	–	2 µM (active)	inactive	inactive	–	–
CC[C@@H]1OC(=O)[C@@H](C)[C@H](O[C@H]2C[C@@](C)(OC)[C@@H](O)[C@H](C)O2)C(C)[C@H](O[C@H]2O[C@@H](C)C[C@@H](N(C)C)[C@@H]2O)[C@@](C)(O)C[C@H](C)C(=O)[C@@H](C)[C@H](O)[C@@]1(C)O (stereo not given in full)	inactive	6.26% (inactive)	3.51%	7.04%	inactive	15.8 µM (active)	–	–	–	–
C/C=C(\C)C(=O)OC1[C@@H]2C=C3C4CC(=O)OC(c5ccoc5)[C@]4(C)CCC3[C@@](C)(C2=O)C(C(O)C(=O)OC)C1(C)C (stereo not given in full)	inactive	-1.19% (inactive)	8.66%	12.5%	–	12.6 µM (active)	inactive	inactive	–	–
CO/N=C(\C(=O)NC1C(=O)N2C(C(=O)OCOC(=O)C(C)(C)C)=C(/C=C\c3scnc3C)CSC12)c1csc(N)n1 (stereo not given)	–	12.3% (inactive)	-4.33%	11.5%	–	–	inactive	inactive	–	inactive
CC(=O)OC1CC2C(C)(C)C(O)CC[C@@]2(C)C2CC[C@@]3(C)C(c4ccoc4)OC(=O)C4O[C@@]43[C@]12C (stereo not given in full)	inactive	-1.7% (inactive)	-2.48%	-4.24%	–	2.51 µM (active)	inactive	inactive	–	–
CC(=O)OC1CC(OC(C)=O)[C@]2(C)C(CC(O)[C@]3(C)C2CC[C@@]2(C)C(c4ccoc4)OC(=O)C4O[C@]432)C1(C)C (stereo not given in full)	inactive	-15.6% (inactive)	-1.7%	-11.8%	–	2.51 µM (active)	inactive	inactive	–	–
CC[C@H](C)[C@H](NC(=O)OCC1c2ccccc2-c2ccccc21)C(=O)O	inactive	-4.14% (inactive)	1.47%	-2.84%	inactive	31.6 µM (active)	–	–	–	–
CC1OC(OCC2OC(Oc3c(-c4ccc(O)c(O)c4)oc4cc(O)cc(O)c4c3=O)C(O)C(O)C2O)C(O)C(O)C1O (stereo not given)	–	-1.77% (inactive)	-20.3%	-20.8%	inactive	–	–	–	–	–
COC(=O)[C@]1(C)CCC[C@]2(C)c3ccc(C(C)C)cc3C(=O)CC12 (stereo not given in full)	inactive	1.78% (inactive)	15.8%	18.5%	–	25.1 µM (active)	inactive	inactive	–	–
C=C1CCC2C(C)(CO)C(O)CCC2(C)C1C/C=C1\C(=O)OCC1O (stereo not given)	–	-0.167% (inactive)	24.9%	25.5%	inactive	–	–	–	–	–
CC(=O)OC1CC2C(C)(C)C(O)CC[C@@]2(C)C2CC[C@@]3(C)C(c4ccoc4)OC(=O)C4OC43[C@]12C (stereo not given in full)	inactive	-20.5% (inactive)	-7.63%	-27.3%	–	2.51 µM (active)	inactive	inactive	–	–
C[C@@H]1C(=O)O[C@H]2[C@@H](O)[C@@]34[C@H]5CC(C(C)(C)C)[C@]36[C@@H](OC(=O)[C@@H]6O)O[C@@]4(C(=O)O5)[C@@]12O (stereo not given in full)	–	7.16% (inactive)	-2.81%	2.02%	inactive	–	–	–	–	–
COc1c(OC)c2occc2c2oc(=O)ccc12	inactive	12.4% (inactive)	0.397%	12.4%	–	10 µM (active)	inactive	inactive	–	–
C=C1C[C@@]23C[C@@]1(O)CC[C@@H]2[C@]12C=C[C@@H](O)[C@](C)(C(=O)O1)[C@@H]2[C@@H]3C(=O)O	–	-1.64% (inactive)	0.496%	0.595%	inactive	–	–	–	–	–
CC1=CCc2c(cc3oc(C)cc(=O)c3c2O)OC1	inactive	15.7% (inactive)	14.5%	19.5%	–	25.1 µM (active)	inactive	inactive	–	–
CCC(C)C(=O)O[C@H]1C[C@@H](C)C=C2C=C[C@H](C)[C@H](CC[C@@H]3C[C@@H](O)CC(=O)O3)C21 (stereo not given in full)	–	-9.81% (inactive)	22%	13.2%	inactive	–	–	–	–	–
NC(Cc1c[nH]c2ccccc12)C(=O)NCC(=O)O (stereo not given)	–	2.26% (inactive)	-12.4%	-10.5%	inactive	inactive	–	–	–	–

Structure (SMILES)	Potency [1]	activity change, negative = inhibition [2]	max response [2, 8]	max response [2, 9]	outcome [3]	Potency [4]	Potency [5]	Potency [6]	Potency [2]	Potency [7]
COc1ccc(-c2oc3ccccc3c(=O)c2O)cc1OC	inactive	7.98% (inactive)	6.61%	24.2%	–	20 µM (active)	inactive	inactive	–	–
COc1ccc(C2CC(=O)c3c(O)cc(OC4OC(COC5OC(C)C(O)C(O)C5O)C(O)C(O)C4O)cc3O2)cc1O (stereo not given)	–	-2.69% (inactive)	-19%	-20.2%	inactive	inactive	–	–	–	–
COc1ccc(C(=O)/C=C/c2ccccc2)cc1	–	8.41% (inactive)	-9.97%	-1.31%	–	inactive	inactive	inactive	–	–
C=C[C@](C)(O)CCC1C(=C)CC(O)C2C(C)(C)CCCC12C (stereo not given in full)	inactive	10.1% (inactive)	7.01%	14.1%	–	1.58 µM (active)	inactive	inactive	–	–
O=C/C=C/c1ccc(O)cc1	–	4.82% (inactive)	10.7%	16.6%	–	inactive	inactive	inactive	–	–
CNC(CC(=O)O)C(=O)O (stereo not given)	–	0.835% (inactive)	10.8%	11.7%	–	inactive	inactive	inactive	–	–
Cc1c(S(=O)(=O)O)oc2c1C(=O)C(=O)c1c-2ccc2c1CCCC2(C)C	inactive	4.38% (inactive)	7.96%	15.5%	–	10 µM (active)	inactive	inactive	–	–
C=CC1=C(C)/C(=C/c2[nH]c(Cc3[nH]c(/C=C4\NC(=O)C(C)=C4C=C)c(C)c3CCC(=O)O)c(CCC(=O)O)c2C)NC1=O	–	-0.375% (inactive)	3.69%	3.49%	–	inactive	inactive	inactive	–	–
CCC(C)C(=O)OC1C2CC3=C4CC(=O)OC(c5ccoc5)[C@]4(C)CCC3[C@@](C)(C2=O)C(CC(=O)OC)C1(C)C (stereo not given in full)	inactive	-2.94% (inactive)	-4.4%	-5.82%	–	6.31 µM (active)	inactive	inactive	–	–
CC(=O)OCC(=O)[C@@]1(O)CCC2C3CCC4=CC(=O)CC[C@@]4(C)[C@]3(F)C(O)C[C@]21C (stereo not given in full)	–	4.35% (inactive)	21.1%	29.1%	–	inactive	inactive	inactive	–	–
Nc1nc2ncc(=O)[nH]c2c(=O)[nH]1	–	4.1% (inactive)	2.7%	6.73%	–	inactive	inactive	inactive	–	–
CC(C)=CCc1c(O)cc(C)oc1=O	–	0.619% (inactive)	9.29%	11.1%	–	inactive	inactive	inactive	–	–
CO[C@@]1(NC(=O)CSCC#N)C(=O)N2C(C(=O)O)=C(CSc3nnnn3C)CSC21 (stereo not given in full)	–	5.21% (inactive)	4.52%	12.5%	–	inactive	inactive	inactive	–	–
CC(C)c1c(O)c(-c2cc3c(c(C(C)C)c2O)CCC2C(C)(C)CCC[C@@]32C)cc2c1CCC1C(C)(C)CCC[C@@]21C (stereo not given in full)	–	8.62% (inactive)	4.25%	16.8%	–	inactive	inactive	inactive	–	–
CC(C1OC(C)(C)C(O)C1O)C1CC[C@@]2(C)C3=CCC4C(C)(C)C(=O)CC[C@]4(C)C3CC[C@@]12C (stereo not given in full)	–	5.14% (inactive)	-0.971%	3.6%	–	inactive	inactive	inactive	–	–
COC(=O)CC1C(C)(C)C(O)C2CC3=C4CC(O)OC(c5ccoc5)[C@]4(C)CCC3[C@@]1(C)C2=O (stereo not given in full)	–	-6.39% (inactive)	8.85%	5.28%	–	3.16 µM (active)	inactive	inactive	–	–
C[C@]12CCC3c4ccc(O)cc4CCC3C1CC(O)C2O (stereo not given in full)	–	-4.9% (inactive)	6.91%	3.96%	–	inactive	inactive	inactive	–	–
COc1cc(O)c(C(C)=O)c(OC)c1	inactive	4.43% (inactive)	20%	28.9%	–	25.1 µM (active)	inactive	inactive	–	–
CCC(CO)NCCNC(CC)CO (stereo not given)	–	-3.77% (inactive)	8.09%	6.63%	–	inactive	inactive	inactive	–	–
CC(=O)O[C@@]1(C(C)=O)CCC2C3C=C(Cl)C4=CC(=O)CC[C@]4(C)C3CC[C@]21C (stereo not given in full)	–	-2.19% (inactive)	-10.2%	-9.83%	–	inactive	inactive	inactive	–	–
COc1ccc(-c2coc3cc(O)ccc3c2=O)c(O)c1O	–	8.68% (inactive)	-1.1%	7.57%	–	inactive	inactive	inactive	–	–
C=C1CCC(OC(C)=O)/C(C)=C/CC2[C@H]1CC2(C)C (stereo not given in full)	inactive	1.96% (inactive)	2.53%	5.33%	–	31.6 µM (active)	inactive	inactive	–	–
CC1=C(/C=C/C(C)=C/C=C/C(C)=C/C=C/C=C(C)/C=C/C=C(C)/C=C/C(=O)[C@]2(C)CC(O)CC2(C)C)C(C)(C)CC(O)C1 (stereo not given in full)	–	7.14% (inactive)	11.8%	22.4%	–	inactive	inactive	inactive	–	–
